Source: PubChem BioAssay AID862 (The Scripps Research Institute Molecular Screening Center, 2007)
Hit rate of the full screen: of about 190,000 compounds, about 1,700 (0.89%) were called active. This is one part of a sample in which actives are shown more often than they occur.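 How the source made its calls: active means inhibition above the mean inhibition across all screened compounds plus 3 SD (cut at about 44% in these data); inactive means the rest.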

test: blockers of STAT3 transcriptional signaling – U3A cells, luciferase, luminescence, MLSCN library, primary screen (AID 862); conditions: IL-6 STAT3-luciferase reporter, at 5.5 µM, active compounds read high, host cell line lacks STAT1;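 further: 0% = DMSO only wells and 100% = 100 µM nifuroxazide control wells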

SMILES | inhibition
COc1cccc(/C=C/c2ccc3ccccc3n2)c1OC(C)=O | 89.8% (active)
CCCCCCn1c(CN2CCCCC2)nc2c1c(=O)n(C)c(=O)n2C | -8.1% (inactive)
Cc1csc(NC(=O)Nc2ccccc2[N+](=O)[O-])n1 | -24.9% (inactive)
COC(=O)c1c(C)oc2ccc(N(C(=O)Oc3ccccc3)S(=O)(=O)c3ccccc3)cc12 | 5.2% (inactive)
CCCc1ccc(-c2csc(NC(=O)Cc3cccs3)n2)cc1 | 43.7% (active)
Cc1ccc2nc(-c3ccc(NC(=O)c4cccnc4)cc3)oc2c1 | 67.9% (active)
CC(C)CC(=O)N/C(N)=N/c1nc2ccccc2s1 | 47% (active)
COc1ccc(/C=C/C2=CC(C)(C)NC(=S)N2)c(OC)c1 | 9.7% (inactive)
Cc1ccc(O)c(-c2cc(C(=O)NCc3ccccc3)[nH]n2)c1 | -0.7% (inactive)
Cc1ccc(-c2cn3cc(C)ccc3n2)cc1 | 103% (active)
O=C(Nc1nc(-c2ccncc2)cs1)C1COc2ccccc2O1 (stereo not drawn) | 22.6% (inactive)
COc1ccc(Nc2nc(-c3ccccc3)cs2)cc1 | -10.2% (inactive)
O=C(Cn1cnc2ccccc21)N/N=C/c1ccco1 | 1.9% (inactive)
Cc1cc(NC(=O)CSc2nc3c(cc2C#N)CCCCC3)no1 | -1.5% (inactive)
CCOc1cc(NC(=O)c2ccccn2)c(OCC)cc1NC(=O)c1ccc(OC)cc1 | 13.8% (inactive)
CCOc1ccc(OCc2cccc(C(=O)N(CC)CC)c2)cc1 | 70.7% (active)
N#Cc1nc(-c2ccc(OCc3ccccc3)cc2)oc1NCCCN1CCOCC1 | 14.7% (inactive)
COC(=O)Cc1ccc(OCC(=O)Nc2ccc(OC(F)(F)F)cc2)cc1 | -10.9% (inactive)
COc1ccc(C(=O)Nc2ccc(CN3CCOCC3)cc2)cc1 | -2.1% (inactive)
CC(C)C[C@@H](N)c1nnc(SCC(=O)c2ccc(Cl)cc2)o1 | 53.4% (active)
Cc1cccc(C)c1Nc1nnc(SCC(=O)Nc2sccc2C#N)s1 | 6.5% (inactive)
COC(=O)CSc1ncnc2c1cnn2-c1ccc(C)cc1C | 23.1% (inactive)
Cc1cc(C)c2c(n1)sc1c(=O)n(-c3ccccc3)c(=O)[nH]c12 | 1.2% (inactive)
COc1ccc(C)cc1NC(=O)NCc1ccccn1 | 15% (inactive)
O=C(Nc1cccnc1)c1cccc(S(=O)(=O)N2CCCC2)c1 | 6.6% (inactive)

SMILES | inhibition
Cc1ccc(NC(=O)Cn2nc(C)c3ccccc3c2=O)c(C)c1 | 9.7% (inactive)
Cc1cccc(C(=O)Nc2ccccc2C(=O)NCc2cccnc2)c1 | 10.3% (inactive)
COc1ccc(-c2nn(C)c(=O)c3ccccc23)cc1NC(=O)COc1ccccc1 | 38.1% (inactive)
COc1ccc(NC(=O)CSc2nc(C)cs2)cc1 | 10.5% (inactive)
O=C(Nc1ccc(NC(=O)c2cccs2)cn1)c1ccco1 | 48.3% (active)
CC1(C)C2CC=C(/C=N/NC(=O)c3ccc(Cl)cc3)C1C2 (stereo not drawn) | -5.9% (inactive)
CCOc1c(Cl)cc(/C=N/O)cc1OC | 1.3% (inactive)
O=C(NC1(C(F)(F)F)NC(=O)N(C2CCCCC2)C1=O)c1ccco1 (stereo not drawn) | 12.1% (inactive)
O=C(CP(=O)(c1ccccc1)c1ccccc1)N1CCOCC1 | 6.3% (inactive)
CC(=O)c1c(C)[nH]c(C(=O)Nc2cc(S(=O)(=O)N(C)C)ccc2C)c1C | 13.2% (inactive)
COC(=O)Cc1ccc(NC(=S)NCc2ccco2)cc1 | 2.5% (inactive)
O=C(Nc1ccc2nccnc2c1)c1ccco1 | 14.3% (inactive)
CC1CCCN(S(=O)(=O)c2ccc(N(C(=O)c3cnccn3)C(C(=O)NC3CCCCC3)c3cccs3)cc2)C1 (stereo not drawn) | 5.3% (inactive)
O=C1NC(=Nc2ccc(Cl)cc2)SC1Cc1cccc(Cl)c1Cl (stereo not drawn) | 0.2% (inactive)
Brc1ccc(-c2csc(N/N=C/c3ccc4c(c3)OCO4)n2)cc1 | 5% (inactive)
CCCCn1c(N)c(N(CC)C(=O)/C=C/c2ccco2)c(=O)[nH]c1=O | -5.6% (inactive)
O=C(Nc1nc(-c2ccc3c(c2)OCO3)cs1)c1ccncc1 | 64.6% (active)
CCOC(=O)CNC(=O)/C(=C\c1ccc(F)cc1)NC(=O)c1ccccc1 | 1.9% (inactive)
CCCNC(=O)c1c(N)n(-c2ccc(S(N)(=O)=O)cc2)c2nc3ccccc3nc12 | 21.5% (inactive)
Fc1ccc2[nH]c3c(N4CCSCC4)ncnc3c2c1 | 22.8% (inactive)
Cc1ccnc(NC(=O)c2ccoc2C)c1 | 10.5% (inactive)
CCCC(c1nnnn1C(C)(C)C)N1CCN(Cc2ccccc2)CC1 (stereo not drawn) | -0.6% (inactive)
O=C(O)CSCC(=O)Nc1ccc(C(F)(F)F)cc1 | 6.5% (inactive)
c1csc(-c2nc(-c3ccncc3)no2)c1 | 16.8% (inactive)
CN(c1nc2ccccc2n2c(-c3ccco3)nnc12)S(=O)(=O)c1ccccc1 | 4.1% (inactive)

SMILES | inhibition
CCCc1cc(=O)[nH]c(SCC(=O)c2cc(C)n(CCC)c2C)n1 | 10.6% (inactive)
COc1ccc(N2C(=O)C(O)C2c2ccc(C)cc2)cc1 (stereo not drawn) | -18.4% (inactive)
O=c1cc(O)c(-c2cccc(C(F)(F)F)c2)c(Cl)[nH]1 | 5.9% (inactive)
CC(C)c1csc(CN2CCC(CO)(Cc3ccccc3)CC2)n1 | 2.1% (inactive)
O=C(CN1C2=NCCN2c2ccccc21)c1cccs1 | 0% (inactive)
O=C(O)c1ccccc1-c1ccccc1C(=O)NCc1cccnc1 | -4.3% (inactive)
CCN(CC)S(=O)(=O)c1ccc2nc(COC(=O)c3n[nH]c4ccccc34)[nH]c2c1 | 19.1% (inactive)
COc1ccc(-c2cn3cccnc3n2)cc1 | 10.6% (inactive)
COc1ccc(-c2csc(NC(=O)CCCc3cccs3)n2)cc1 | 23.2% (inactive)
Cc1ccc(-n2ncc3c(N4CCN(c5ccc(F)cc5)CC4)ncnc32)c(C)c1 | 69.6% (active)
COc1cccc(-c2nc3cc(C)ccc3o2)c1 | 45% (active)
CCN(/N=C/c1ccc(N(C)C)cc1)c1nc2ccccc2[nH]1 | 1.9% (inactive)
Cc1ccc(NC(=O)Nc2ccccc2)c(Br)c1 | 16.3% (inactive)
CN(Cc1cccnc1)C(=O)c1cc(COc2ccc3ncccc3c2)on1 | 79.1% (active)
CCc1cc2c(NC3CCCC3)ncnc2s1 | 13% (inactive)
Cc1ccsc1C(=O)OCC(=O)c1cc(C)n(CC2CCCO2)c1C (stereo not drawn) | 95.8% (active)
O=C(c1ccc(F)cc1)c1cn(Cc2ccc(F)cc2)c2cc3c(cc2c1=O)OCCO3 | 4.1% (inactive)
O=c1[nH]c(CN2CCOCC2)nc2cc(Cl)ccc12 | 4.9% (inactive)
COc1ccc(C2=NOC(COC(=O)c3ccc4ccccc4n3)C2)cc1 (stereo not drawn) | -2.7% (inactive)
COc1cccc(-c2cc(C(=O)N/N=C/c3ccc(OC)c(COC(C)=O)c3)c3ccccc3n2)c1 | -6% (inactive)
O=C(Nc1ccn(Cc2ccccc2)n1)c1cccc(F)c1 | 12.5% (inactive)
O=C(CSc1nc2[nH]ncc2c(=O)n1-c1ccccc1)N1CCCc2ccccc21 | -21.2% (inactive)
Fc1ccc(CNCc2ccc(Br)cc2)cc1 | 19.2% (inactive)
Cc1nc2ccccc2cc1O | -75.4% (inactive)
COc1ccccc1CNC(=O)CCn1c(=O)sc2ccccc21 | -0.6% (inactive)

SMILES | inhibition
Cc1nc2ccccc2cc1OCc1ccc(F)cc1 | 73% (active)
CCOC(=O)C(=Cc1ccccc1OC)C(=O)OCC | 9.9% (inactive)
CN(c1ccc2nc3ccccc3c(=O)n2n1)C1CCCCC1 | 105% (active)
Cc1cc(C(=O)CSc2nc(N)cc(=O)[nH]2)c(C)n1CCc1ccc(Cl)cc1 | 43.7% (active)
O=C(COC(=O)CCc1ccc(S(=O)(=O)N2CCOCC2)cc1)Nc1cccc(Cl)c1 | -7.6% (inactive)
CCn1c(NC(=O)c2nn(C)cc2Br)nc2ccccc21 | 5.2% (inactive)
CCOc1ccc(Br)cc1CSC(=N)N | 34.7% (inactive)
Cn1c(-c2ccco2)nc2cc3ccccc3cc21 | 79.1% (active)
COc1ccccc1C(=O)Nc1ccc(OCc2nnc3c4ccccc4c(C)nn23)cc1 | 21.6% (inactive)
Cn1cc([N+](=O)[O-])c(C(=O)Nc2ccc3c(c2)OCCO3)n1 | 51.3% (active)
COc1cc(NC(=O)CN(C)S(=O)(=O)c2ccc3nc(C)sc3c2)cc(OC)c1 | 0.9% (inactive)
Nc1ccc(Oc2ccc(Cl)cc2)cc1 | -0.6% (inactive)
CCOC(=O)CN/C=C(\C#N)c1ccc(F)cc1 | -0.6% (inactive)
Cn1cnnc1Sc1ccc(CN2CCN(C3CCCC3)C(CCO)C2)o1 (stereo not drawn) | -6.5% (inactive)
Cn1c(CCCOc2ccc(Cl)cc2Cl)n[nH]c1=S | 9.7% (inactive)
COc1cccc2sc(NNC(=O)c3nc4ccccc4s3)nc12 | -23.2% (inactive)
O=C(NCc1cccnc1)c1nc(-c2cccs2)no1 | 1.9% (inactive)
CSCCNCc1cn(-c2ccc(F)cc2F)nc1-c1ccccc1C | 0.4% (inactive)
Cc1ccc(NC(=O)C(=O)NCC2CCN(C(=O)c3cccc([N+](=O)[O-])c3)CC2)cc1 | 6.1% (inactive)
O=C(CCc1ccccc1)NCCc1cccs1 | 4.7% (inactive)
O=c1c2c(nc3nc[nH]n13)CCC2 | -1.5% (inactive)
O=C(Nc1ccc(Cl)cn1)c1ccc2c(c1)OCCO2 | 70.2% (active)
Cc1ccc(S(=O)(=O)N(C)C)cc1NC(=O)COC(=O)c1c(C)noc1C | 6.4% (inactive)
